The values that follow come from article PMC7862700, “An all-to-all approach to the identification of sequence-specific readers for epigenetic DNA modifications on cytosine”.

What all share (test): DAPPL (digital affinity profiling via proximity ligation, sequencing); 10 mM Tris-HCl pH 7.5, 50 mM NaCl, 1 mM DTT, 4% glycerol, room temperature, 30 min; GST-TFs on glutathione beads, 16-mer random dsDNA library, 0.1% formaldehyde crosslink after washing; high values mean tight binding
One assay deals with T1, FLI1 (Homo sapiens, UniProt Q01543 1-452).
T1 sequence: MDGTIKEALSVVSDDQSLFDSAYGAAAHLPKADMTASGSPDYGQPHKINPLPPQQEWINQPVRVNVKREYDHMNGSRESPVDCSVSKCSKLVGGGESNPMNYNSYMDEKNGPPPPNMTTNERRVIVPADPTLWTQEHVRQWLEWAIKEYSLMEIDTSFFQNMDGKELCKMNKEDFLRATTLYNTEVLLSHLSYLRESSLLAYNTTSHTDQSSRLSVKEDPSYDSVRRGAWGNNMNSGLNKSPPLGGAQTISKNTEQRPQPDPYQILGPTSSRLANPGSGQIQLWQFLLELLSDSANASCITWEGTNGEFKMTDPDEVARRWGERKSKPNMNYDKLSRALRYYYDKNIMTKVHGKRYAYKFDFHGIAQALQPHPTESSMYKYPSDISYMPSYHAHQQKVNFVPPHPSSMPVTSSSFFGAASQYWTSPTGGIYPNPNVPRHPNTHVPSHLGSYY
The following applies: protein: recombinant; tags: N-terminal GST; dsDNA, one strand shown. A digest of the protocol: (§1)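 The binding signal reported is, for every hexamer, its read frequency for a factor over its read frequency for the tag-only sample. Reads came from pools of yeast-expressed, GST-fused human transcription factors on glutathione beads, barcoded with DNA and mixed with that sample, which were incubated with 200 nmole of a random double-stranded 16-mer DNA library in Tris/NaCl/DTT/glycerol buffer at room temperature for 30 min. After washing, the pools were crosslinked with 0.1% formaldehyde, proximity-ligated with BsaI/T4 ligase for 1 h at 37 °C, PCR-amplified and sequenced on an Illumina NextSeq500.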

Another assay deals with T2, ELK1 (Homo sapiens, UniProt P19419 1-428).
T2 sequence: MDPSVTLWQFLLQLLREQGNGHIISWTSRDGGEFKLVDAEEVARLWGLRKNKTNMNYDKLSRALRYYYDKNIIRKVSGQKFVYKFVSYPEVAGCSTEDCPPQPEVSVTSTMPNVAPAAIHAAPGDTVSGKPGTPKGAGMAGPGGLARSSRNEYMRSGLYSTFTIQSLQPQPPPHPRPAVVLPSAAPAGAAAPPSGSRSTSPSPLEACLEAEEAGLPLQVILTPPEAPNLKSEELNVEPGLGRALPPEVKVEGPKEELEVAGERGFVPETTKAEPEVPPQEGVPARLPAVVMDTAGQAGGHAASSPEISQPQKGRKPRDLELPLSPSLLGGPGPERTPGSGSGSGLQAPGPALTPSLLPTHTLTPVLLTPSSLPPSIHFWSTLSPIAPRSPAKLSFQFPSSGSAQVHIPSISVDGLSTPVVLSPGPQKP
The conditions noted are these: protein: recombinant; tags: N-terminal GST; dsDNA, one strand shown. Put shortly: as §1

In another assay the target is T3, GABPA (Homo sapiens, UniProt Q06546 1-454).
T3 sequence: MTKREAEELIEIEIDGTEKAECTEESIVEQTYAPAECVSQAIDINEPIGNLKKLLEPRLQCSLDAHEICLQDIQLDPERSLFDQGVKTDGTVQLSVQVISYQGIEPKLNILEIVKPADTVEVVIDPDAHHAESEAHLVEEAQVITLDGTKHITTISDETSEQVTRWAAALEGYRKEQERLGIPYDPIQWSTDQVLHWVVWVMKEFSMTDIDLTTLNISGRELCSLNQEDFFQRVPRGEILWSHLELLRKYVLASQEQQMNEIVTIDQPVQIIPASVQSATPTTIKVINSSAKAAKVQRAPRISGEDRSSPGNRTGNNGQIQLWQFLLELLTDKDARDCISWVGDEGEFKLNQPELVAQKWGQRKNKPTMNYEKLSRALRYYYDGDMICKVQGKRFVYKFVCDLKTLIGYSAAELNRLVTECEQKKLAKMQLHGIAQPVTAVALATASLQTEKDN
The conditions noted are these: protein: recombinant; tags: N-terminal GST; dsDNA, one strand shown. A digest of the protocol: as §1

A further assay deals with T4, ERG (Homo sapiens, UniProt P11308 1-479).
T4 sequence: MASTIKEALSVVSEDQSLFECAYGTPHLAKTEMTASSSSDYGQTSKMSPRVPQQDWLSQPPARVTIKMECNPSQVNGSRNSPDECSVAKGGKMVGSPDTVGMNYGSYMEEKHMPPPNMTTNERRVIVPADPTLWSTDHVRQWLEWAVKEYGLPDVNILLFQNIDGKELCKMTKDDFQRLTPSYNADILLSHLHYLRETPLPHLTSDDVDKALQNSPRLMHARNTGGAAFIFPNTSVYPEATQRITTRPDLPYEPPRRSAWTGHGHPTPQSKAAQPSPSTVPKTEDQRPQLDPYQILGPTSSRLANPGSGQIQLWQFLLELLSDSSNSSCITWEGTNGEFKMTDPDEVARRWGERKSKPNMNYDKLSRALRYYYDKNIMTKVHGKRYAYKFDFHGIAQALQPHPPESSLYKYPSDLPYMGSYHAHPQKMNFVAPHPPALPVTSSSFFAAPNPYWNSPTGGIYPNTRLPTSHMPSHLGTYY
The conditions noted are these: protein: recombinant; tags: N-terminal GST; dsDNA, one strand shown. Put shortly:
as §1

The target of another assay is ELF1 (Homo sapiens, UniProt P32519 1-619). The following applies: protein: recombinant; tags: N-terminal GST; dsDNA, one strand shown. Put shortly: as §1
The target in the next assay is SPI1 (Homo sapiens, UniProt P17947 1-270). The conditions noted are these: protein: recombinant; tags: N-terminal GST; dsDNA, one strand shown. Put shortly: as §1
The target of a further assay is ETV5 (Homo sapiens, UniProt P41161 1-510). The following applies: protein: recombinant; tags: N-terminal GST; dsDNA, one strand shown. A digest of the protocol:
as §1

The target in the next assay is HSF1 (Homo sapiens, UniProt Q00613 1-529). The conditions noted are these: protein: recombinant; tags: N-terminal GST; chain copies: 3; dsDNA, one strand shown. A digest of the protocol:
as §1

The next assay addresses T5, SPIC (Homo sapiens, UniProt Q8N5J4 1-248).
T5 sequence: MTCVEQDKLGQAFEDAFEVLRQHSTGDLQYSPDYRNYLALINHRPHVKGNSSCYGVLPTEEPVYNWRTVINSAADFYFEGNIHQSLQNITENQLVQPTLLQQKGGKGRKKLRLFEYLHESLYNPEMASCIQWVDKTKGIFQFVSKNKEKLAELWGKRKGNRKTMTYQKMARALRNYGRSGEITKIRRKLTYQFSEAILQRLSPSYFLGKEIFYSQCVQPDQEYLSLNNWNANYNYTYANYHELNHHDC
The conditions noted are these: protein: recombinant; tags: N-terminal GST; dsDNA, one strand shown. A digest of the protocol:
as §1

The target of a further assay is ELF4 (Homo sapiens, UniProt Q99607 1-663). The following applies: protein: recombinant; tags: N-terminal GST; dsDNA, one strand shown. Put shortly: as §1
The next assay deals with T6, ELK4 (Homo sapiens, UniProt P28324-2 1-405).
T6 sequence: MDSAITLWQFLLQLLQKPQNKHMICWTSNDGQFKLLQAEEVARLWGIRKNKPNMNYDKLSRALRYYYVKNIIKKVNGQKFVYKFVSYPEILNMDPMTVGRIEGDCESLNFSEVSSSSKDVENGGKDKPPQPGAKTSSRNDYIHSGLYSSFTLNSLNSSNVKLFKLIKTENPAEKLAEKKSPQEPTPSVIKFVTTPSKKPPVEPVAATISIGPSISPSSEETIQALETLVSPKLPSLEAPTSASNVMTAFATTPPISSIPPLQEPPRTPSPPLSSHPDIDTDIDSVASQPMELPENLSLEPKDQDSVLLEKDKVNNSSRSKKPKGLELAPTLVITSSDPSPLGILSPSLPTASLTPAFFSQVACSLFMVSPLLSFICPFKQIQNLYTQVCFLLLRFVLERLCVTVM
The following applies: protein: recombinant; tags: N-terminal GST; dsDNA, one strand shown. A digest of the protocol: as §1

The next assay has as its target T7, ETV2 (Homo sapiens, UniProt O00321 1-342).
T7 sequence: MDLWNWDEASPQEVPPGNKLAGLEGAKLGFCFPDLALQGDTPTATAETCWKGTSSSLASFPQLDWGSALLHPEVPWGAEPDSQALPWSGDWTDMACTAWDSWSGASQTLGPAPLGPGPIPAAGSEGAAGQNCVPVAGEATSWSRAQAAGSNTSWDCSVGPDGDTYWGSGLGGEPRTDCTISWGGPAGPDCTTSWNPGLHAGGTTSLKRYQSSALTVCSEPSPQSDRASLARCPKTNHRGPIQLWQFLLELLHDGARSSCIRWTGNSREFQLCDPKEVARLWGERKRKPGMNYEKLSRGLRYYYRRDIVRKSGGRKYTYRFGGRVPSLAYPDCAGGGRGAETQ
The following applies: protein: recombinant; tags: N-terminal GST; dsDNA, one strand shown. A digest of the protocol: as §1

Another assay deals with ETV1 (Homo sapiens, UniProt P50549 1-477). The conditions noted are these: protein: recombinant; tags: N-terminal GST; dsDNA, one strand shown. A digest of the protocol:
as §1

Another assay concerns the target T8, EHF (Homo sapiens, UniProt Q9NZC4 1-300).
T8 sequence: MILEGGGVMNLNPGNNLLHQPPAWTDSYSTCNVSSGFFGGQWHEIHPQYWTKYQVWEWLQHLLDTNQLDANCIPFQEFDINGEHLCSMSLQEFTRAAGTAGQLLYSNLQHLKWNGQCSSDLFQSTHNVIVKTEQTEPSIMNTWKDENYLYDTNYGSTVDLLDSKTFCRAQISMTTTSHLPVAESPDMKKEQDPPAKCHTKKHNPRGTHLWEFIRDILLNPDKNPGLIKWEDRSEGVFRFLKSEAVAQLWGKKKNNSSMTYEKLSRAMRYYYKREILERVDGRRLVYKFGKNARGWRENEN
The conditions noted are these: protein: recombinant; tags: N-terminal GST; dsDNA, one strand shown. A digest of the protocol: as §1

The target of the next assay is SPIB (Homo sapiens, UniProt Q01892 1-262). The following applies: protein: recombinant; tags: N-terminal GST; dsDNA, one strand shown. Put shortly: as §1
The next assay addresses T9, ELK3 (Homo sapiens, UniProt P41970 1-407).
T9 sequence: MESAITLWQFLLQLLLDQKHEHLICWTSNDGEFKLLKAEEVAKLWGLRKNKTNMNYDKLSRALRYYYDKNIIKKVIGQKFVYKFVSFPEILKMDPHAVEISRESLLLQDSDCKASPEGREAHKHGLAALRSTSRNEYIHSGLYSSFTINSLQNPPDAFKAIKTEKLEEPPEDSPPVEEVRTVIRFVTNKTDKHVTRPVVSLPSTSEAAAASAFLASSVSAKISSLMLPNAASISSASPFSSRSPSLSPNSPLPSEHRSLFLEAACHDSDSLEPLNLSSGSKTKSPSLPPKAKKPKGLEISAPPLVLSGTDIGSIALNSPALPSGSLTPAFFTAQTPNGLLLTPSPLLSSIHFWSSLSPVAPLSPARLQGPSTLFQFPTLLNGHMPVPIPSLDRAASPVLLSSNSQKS
The conditions noted are these: protein: recombinant; tags: N-terminal GST; dsDNA, one strand shown. A digest of the protocol: as §1

The next assay has as its target T10, FEV (Homo sapiens, UniProt Q99581 1-238).
T10 sequence: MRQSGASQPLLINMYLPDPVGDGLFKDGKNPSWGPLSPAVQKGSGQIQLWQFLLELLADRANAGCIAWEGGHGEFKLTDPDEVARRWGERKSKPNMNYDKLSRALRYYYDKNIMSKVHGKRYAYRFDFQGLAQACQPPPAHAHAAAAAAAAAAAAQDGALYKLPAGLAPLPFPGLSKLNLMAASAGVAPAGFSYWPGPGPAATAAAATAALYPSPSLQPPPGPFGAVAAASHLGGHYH
The conditions noted are these: protein: recombinant; tags: N-terminal GST; dsDNA, one strand shown. A digest of the protocol:
as §1

Chain of ETV5 (P41161 whole entry): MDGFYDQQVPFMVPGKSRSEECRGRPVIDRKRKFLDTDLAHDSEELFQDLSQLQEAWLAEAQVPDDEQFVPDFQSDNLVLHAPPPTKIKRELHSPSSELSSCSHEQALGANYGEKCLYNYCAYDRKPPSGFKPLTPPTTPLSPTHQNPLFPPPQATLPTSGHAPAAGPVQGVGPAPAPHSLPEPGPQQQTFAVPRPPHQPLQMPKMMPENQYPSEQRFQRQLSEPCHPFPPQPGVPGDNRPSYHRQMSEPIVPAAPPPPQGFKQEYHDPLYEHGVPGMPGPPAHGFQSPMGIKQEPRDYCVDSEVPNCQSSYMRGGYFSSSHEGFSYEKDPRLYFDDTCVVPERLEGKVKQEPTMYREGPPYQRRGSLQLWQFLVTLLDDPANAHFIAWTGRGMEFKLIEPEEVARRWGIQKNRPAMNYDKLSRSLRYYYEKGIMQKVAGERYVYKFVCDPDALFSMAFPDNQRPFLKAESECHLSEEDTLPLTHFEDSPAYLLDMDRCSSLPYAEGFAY
Chain of ELF1 (P32519 whole entry): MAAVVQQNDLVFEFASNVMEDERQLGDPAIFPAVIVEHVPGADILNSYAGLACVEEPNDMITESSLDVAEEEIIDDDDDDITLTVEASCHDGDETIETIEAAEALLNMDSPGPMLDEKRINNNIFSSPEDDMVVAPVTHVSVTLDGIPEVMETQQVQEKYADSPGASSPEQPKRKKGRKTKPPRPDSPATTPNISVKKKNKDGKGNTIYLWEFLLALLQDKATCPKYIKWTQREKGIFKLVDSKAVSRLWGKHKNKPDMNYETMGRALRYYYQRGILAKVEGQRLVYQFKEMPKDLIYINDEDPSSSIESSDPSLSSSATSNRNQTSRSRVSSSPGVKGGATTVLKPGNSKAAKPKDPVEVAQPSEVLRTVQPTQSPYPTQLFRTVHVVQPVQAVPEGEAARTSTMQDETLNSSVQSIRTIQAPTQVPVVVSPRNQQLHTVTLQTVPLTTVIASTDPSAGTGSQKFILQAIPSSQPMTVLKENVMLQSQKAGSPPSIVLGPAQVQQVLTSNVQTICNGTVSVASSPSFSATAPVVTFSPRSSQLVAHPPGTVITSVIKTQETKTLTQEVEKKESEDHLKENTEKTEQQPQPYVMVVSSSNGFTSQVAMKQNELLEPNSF
Chain of ETV1 (P50549 whole entry): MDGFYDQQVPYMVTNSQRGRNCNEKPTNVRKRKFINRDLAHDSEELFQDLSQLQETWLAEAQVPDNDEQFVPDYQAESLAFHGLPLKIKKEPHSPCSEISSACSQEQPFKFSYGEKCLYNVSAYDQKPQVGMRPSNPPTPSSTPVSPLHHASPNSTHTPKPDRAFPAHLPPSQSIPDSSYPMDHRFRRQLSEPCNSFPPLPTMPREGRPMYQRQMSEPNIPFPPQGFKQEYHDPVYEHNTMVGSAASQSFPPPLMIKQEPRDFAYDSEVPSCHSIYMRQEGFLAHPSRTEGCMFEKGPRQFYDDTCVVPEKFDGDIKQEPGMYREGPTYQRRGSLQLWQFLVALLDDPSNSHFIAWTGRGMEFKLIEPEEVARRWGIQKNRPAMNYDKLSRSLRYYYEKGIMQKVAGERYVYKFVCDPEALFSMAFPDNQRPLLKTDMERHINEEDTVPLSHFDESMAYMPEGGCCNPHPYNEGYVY
Chain of ELF4 (Q99607 whole entry): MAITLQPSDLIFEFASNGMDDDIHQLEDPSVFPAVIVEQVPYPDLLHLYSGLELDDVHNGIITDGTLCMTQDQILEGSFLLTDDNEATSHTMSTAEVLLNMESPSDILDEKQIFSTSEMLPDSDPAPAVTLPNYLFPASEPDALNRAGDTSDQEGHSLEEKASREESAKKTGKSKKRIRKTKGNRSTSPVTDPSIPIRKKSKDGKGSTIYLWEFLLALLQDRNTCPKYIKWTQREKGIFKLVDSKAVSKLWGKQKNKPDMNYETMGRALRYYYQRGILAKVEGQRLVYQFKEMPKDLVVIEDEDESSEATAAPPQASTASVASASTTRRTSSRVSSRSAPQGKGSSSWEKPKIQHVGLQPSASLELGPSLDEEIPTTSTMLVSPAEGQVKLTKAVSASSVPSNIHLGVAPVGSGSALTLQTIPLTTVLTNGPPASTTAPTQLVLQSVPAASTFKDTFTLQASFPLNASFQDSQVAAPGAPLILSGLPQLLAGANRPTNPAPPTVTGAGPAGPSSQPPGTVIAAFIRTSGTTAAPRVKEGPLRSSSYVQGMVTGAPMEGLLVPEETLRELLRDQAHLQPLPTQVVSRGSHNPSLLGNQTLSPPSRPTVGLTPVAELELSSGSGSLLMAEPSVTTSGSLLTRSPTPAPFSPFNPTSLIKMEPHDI
Chain of HSF1 (Q00613 whole entry): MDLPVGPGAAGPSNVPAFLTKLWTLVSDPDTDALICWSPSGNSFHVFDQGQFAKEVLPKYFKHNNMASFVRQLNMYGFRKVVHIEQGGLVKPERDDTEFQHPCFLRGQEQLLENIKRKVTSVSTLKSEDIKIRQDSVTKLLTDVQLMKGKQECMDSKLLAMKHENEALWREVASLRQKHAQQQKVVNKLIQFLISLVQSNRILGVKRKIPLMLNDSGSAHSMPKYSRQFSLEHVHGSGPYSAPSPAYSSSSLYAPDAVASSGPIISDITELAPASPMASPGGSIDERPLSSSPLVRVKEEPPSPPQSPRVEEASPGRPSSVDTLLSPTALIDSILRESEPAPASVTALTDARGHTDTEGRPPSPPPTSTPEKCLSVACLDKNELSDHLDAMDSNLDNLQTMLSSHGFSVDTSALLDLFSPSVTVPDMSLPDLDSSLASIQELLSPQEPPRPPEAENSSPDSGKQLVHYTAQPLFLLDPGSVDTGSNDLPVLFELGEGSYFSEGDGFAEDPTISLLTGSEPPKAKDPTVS
Chain of SPIB (Q01892 whole entry): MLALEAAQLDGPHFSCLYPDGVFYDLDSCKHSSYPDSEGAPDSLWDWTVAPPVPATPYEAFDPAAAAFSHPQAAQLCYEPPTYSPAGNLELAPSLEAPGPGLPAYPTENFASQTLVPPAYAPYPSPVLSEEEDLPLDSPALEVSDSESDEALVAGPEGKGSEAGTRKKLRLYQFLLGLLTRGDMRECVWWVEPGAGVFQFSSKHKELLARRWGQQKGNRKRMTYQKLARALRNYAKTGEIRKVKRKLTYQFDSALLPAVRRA

On to CAGATG, for which the binding signal in the assay with FLI1 was 1.05 fold enrichment (6-mer frequency, TF over GST control); with ELK1, 1.09 fold enrichment (6-mer frequency, TF over GST control); in the assay with GABPA, 1.04 fold enrichment (6-mer frequency, TF over GST control); with ERG, 1.09 fold enrichment (6-mer frequency, TF over GST control); with ELF1, 1.08 fold enrichment (6-mer frequency, TF over GST control); with SPI1 it was 1 fold enrichment (6-mer frequency, TF over GST control). Also, the binding signal with ETV5 was 1.01 fold enrichment (6-mer frequency, TF over GST control); in the assay with HSF1, 1.01 fold enrichment (6-mer frequency, TF over GST control); in the assay with SPIC, 1.12 fold enrichment (6-mer frequency, TF over GST control); in the assay with ELF4, 1.02 fold enrichment (6-mer frequency, TF over GST control); with ELK4 it was 1.06 fold enrichment (6-mer frequency, TF over GST control); in the assay with ETV2, 1.01 fold enrichment (6-mer frequency, TF over GST control). Also, in the assay with ETV1, the binding signal was 1.01 fold enrichment (6-mer frequency, TF over GST control).
Consider TGCGCG, for which the binding signal was 1.02 fold enrichment (6-mer frequency, TF over GST control) in the assay with FLI1; 1.05 fold enrichment (6-mer frequency, TF over GST control) with ELK1; 1.02 fold enrichment (6-mer frequency, TF over GST control) with GABPA; 1.04 fold enrichment (6-mer frequency, TF over GST control) with ERG; 1.02 fold enrichment (6-mer frequency, TF over GST control) with ELF1; 1.16 fold enrichment (6-mer frequency, TF over GST control) with EHF. The binding signal with SPI1 was 1.16 fold enrichment (6-mer frequency, TF over GST control); with SPIB it was 1.06 fold enrichment (6-mer frequency, TF over GST control); with ELK3 it was 1.11 fold enrichment (6-mer frequency, TF over GST control); in the assay with FEV, 1.07 fold enrichment (6-mer frequency, TF over GST control); with ETV5 it was 1.07 fold enrichment (6-mer frequency, TF over GST control); with HSF1 it was 1.15 fold enrichment (6-mer frequency, TF over GST control). Moreover, the binding signal is 1.05 fold enrichment (6-mer frequency, TF over GST control) with SPIC; 1.05 fold enrichment (6-mer frequency, TF over GST control) with ELF4; 1.16 fold enrichment (6-mer frequency, TF over GST control) with ELK4; 1.13 fold enrichment (6-mer frequency, TF over GST control) in the assay with ETV2; 1.19 fold enrichment (6-mer frequency, TF over GST control) with ETV1.
